# Pf growth 96h – inhibits malaria parasite growth, 96 h; P. falciparum luciferase reporter growth, 96 h; Potency, µM (doses to about 28.7 µM), without a hit: at the top dose activity change, negative = inhibition, hits mostly inhibitors; 320,000 tested, 6.9% active; AID 504834
#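 Erythrocytes infected with luciferase-expressing P. falciparum were dispensed at 2% hematocrit and 0.05% parasitemia (final), then incubated with compounds 96 hours at 37 C in 5% CO2. Luminescence after detection reagent addition reported growth.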
# AMA1 RON2 block – inhibitors of Plasmodium falciparum AMA1-RON2 interaction; 360,000 tested, 0.2% active; Potency, µM (top dose mostly 58.2 µM), for inactives: at the top dose activity change, negative = inhibition, most hits filed as inhibitors; AID 720542; AlphaScreen AMA1-biotinylated RON2 peptide binding;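 further: 0% = vehicle wells and -100% = peptide control; nearly all actives have a fitted effect of over 45% in size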
#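 AMA1 (3D7) with his tag at 25 nM final met compounds first, then biotinylated RON2 peptide at 25 nM; detection used donor plus acceptor beads, 10 µg/mL apiece, read by AlphaScreen after 30 min at room temperature.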
# AmpC inh detg – AmpC beta-lactamase inhibition with detergent present; P00811; AmpC hydrolysis of nitrocefin, absorbance 480 nm, 0.01% Triton; Potency, µM (top dose mostly 114 µM), inactives show at the highest dose activity change, negative = inhibition, actives largely listed as inhibitors; 370,000 tested, 0.041% active;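 further: 0% = no-compound wells and -100% = no-enzyme wells; nearly all actives have a fitted effect of over 25% in size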
# Target sequence (P00811 whole entry, looked up): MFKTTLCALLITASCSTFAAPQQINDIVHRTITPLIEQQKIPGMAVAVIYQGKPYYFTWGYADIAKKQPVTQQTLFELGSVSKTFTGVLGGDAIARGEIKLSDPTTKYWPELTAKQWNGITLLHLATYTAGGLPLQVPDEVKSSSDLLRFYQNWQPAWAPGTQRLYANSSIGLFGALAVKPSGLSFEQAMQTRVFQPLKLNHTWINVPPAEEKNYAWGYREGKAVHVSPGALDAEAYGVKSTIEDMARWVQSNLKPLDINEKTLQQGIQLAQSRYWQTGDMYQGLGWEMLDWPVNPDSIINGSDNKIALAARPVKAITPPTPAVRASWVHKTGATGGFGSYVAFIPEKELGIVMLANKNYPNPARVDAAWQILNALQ
#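 20 mM phosphate pH 7.0 + 0.01% (detergent screen) or 0.0001% Triton X-100; 5.3 nM AmpC reagent; cpd preinc 15 min RT; nitrocefin (800 uM stock) to start; A480 q20 s × 4 min; Activity was normalised to no-enzyme and no-compound control wells.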
# Pf growth 48h – inhibits P. falciparum growth in the first generation, 48 h | Potency, µM (doses to about 28.7 µM), without a hit: at the highest dose activity change, negative = inhibition, most hits filed as inhibitors | P. falciparum luciferase growth in erythrocytes, 48 h | 310,000 tested, 5.9% active
#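 Growth was read as firefly luciferase luminescence after a 48 h, 37 C, 5% CO2 exposure of compounds to reporter-bearing P. falciparum cultures (0.1% parasitemia, 2% hematocrit final) in Albumax-supplemented RPMI 1640.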
# AmpC no deterg – blocks E. coli AmpC beta-lactamase in detergent-free assay. P00811. AmpC nitrocefin hydrolysis, absorbance 480 nm, 0.0001% Triton. Potency, µM (doses to about 57.1 µM), for the others: top-dose activity change, negative = inhibition, actives largely listed as inhibitors. 330,000 tested, 0.52% active;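 further: plate controls were no compound for no effect and no enzyme for full effect; nearly all actives have a fitted effect of over 20% in size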
#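 AmpC (5.3 nM in the dispensed reagent) in 20 mM phosphate pH 7.0 with 0.01% (detergent screen) or 0.0001% Triton X-100 was preincubated with compounds for 15 min at room temperature. Nitrocefin was then added from an 800 uM solution, and hydrolysis was followed at 480 nm.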
# HCV inh – inhibitors of hepatitis C virus infection; Potency, µM (series often up to 41.8 µM), for inactives: at the highest dose activity change, negative = inhibition, most hits filed as inhibitors; AID 651820; Huh7.5.1 HCVcc-Cre infection, luciferase reporter, 44 h; 340,000 tested, 3.4% active
#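 Reporter virus HCVcc-Cre (~0.5 moi) infects cells exposed to compound; seeding density 1,000 cells/well with 4 h settling beforehand. Luminescence, 15 sec read, taken 44 h post-infection following a 15 min RT substrate incubation.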
# An asterisk follows results filed as active; ? = inconclusive; / = not tested or not shown; [ ] = dose if it differs, or a comment. Shown are actives, neighbours in structure and some others; about 11% of the full set was active somewhere. The call rests on the fitted dose curve; in most records, active means well fitted curve in the direction sought with a large enough effect; inconclusive means small, poorly fitted or top-dose-only effect, or another doubt; inactive means no such curve, though single readings can be large; an effect the other way counts as inactive or inconclusive. Unless noted, on the % scale 0 is the no-effect control and ±100 the full control effect; potency means the concentration at half of the fitted maximal effect.
SMILES,Pf growth 96h,AMA1 RON2 block,AmpC inh detg,Pf growth 48h,AmpC no deterg,HCV inh
CC(C)c1onc(C(=O)N2CCCCC2)c1[N+](=O)[O-],2.3%,12.7%,?,-14.3%,-13.5%,12.0%
CC(=O)Nc1cccc(NS(=O)(=O)Cc2ccc(Cl)cc2)c1,14.7µM*,0.3%,-0.5%,-14.6%,-26.7%,-2.0%
COc1ccc(C2=C(Nc3ccc(Br)c(C)c3)c3ccccc3C2=O)cc1,/,/,18.5%,/,/,/
CCN(C(=O)CCc1nc(-c2ccc(OC)cc2)no1)c1cc(OC)ccc1OC,?,4.0%,-7.7%,?,117.4%,11.2µM*
COc1ccccc1N1CCN(C(=O)C2CCN(C(=O)c3ccc(C(C)(C)C)cc3)CC2)CC1,0.0%,-5.6%,-2.3%,4.65µM*,233.3%,?
COc1cc(C(=O)Nc2nc3ccccc3[nH]2)ccc1OC(F)F,-66.5%,69.4%,-1.2%,138.7%,-39.9%,8.91µM*
CC1CCCCN1CCCNC(=O)c1nn(C)c2c1CS(=O)(=O)c1ccccc1-2 (stereo unspecified),11.7µM*,17.7%,-13.3%,13.1%,-14.5%,7.4%
CCOC(=O)c1sc(N)c(C#N)c1CSc1nnc(C2CCCCC2)n1N,10.4µM*,31.0%,-6.0%,/,-26.5%,-3.8%
N#Cc1c(-c2ccccc2)cc(-c2ccco2)c(C#N)c1N,/,/,-4.6%,4.2%,14.1µM*,?
CCOc1ccc(CN(C(=O)c2nc(SC)ncc2Cl)C2CCS(=O)(=O)C2)cc1 (stereo unspecified),/,/,15.7%,/,/,/
CCOC(=O)C1CCCN(C2=NC(=O)/C(=C/c3ccc(OC)cc3)S2)C1 (stereo unspecified),?,0.1%,0.9%,10.4µM*,21.5%,-24.8%
COc1ccc(CN2C(=O)N(c3ccc(C)cc3)C(=O)C2CC(=O)Nc2ccccc2)cc1OC (stereo unspecified),/,/,12.0%,/,/,/
Cc1nn(-c2ccccc2)c2[nH]c(=O)c(CNCCN3CCOCC3)cc12,-6.4%,98.1%,9.4%,-1.9%,-24.6%,7.6%
CCOc1ccccc1NC(=O)Cn1c(=O)n(C(C)C)c(=O)c2oc3ccccc3c21,/,/,11.8%,/,/,/
CCOC(=O)c1c(C)[nH]c(C)c1C(=O)COC(=O)c1cccc(S(=O)(=O)N(CC)CC)c1,9.28µM*,-2.7%,?,14.7µM*,29.4%,?
CCn1cc(C(=O)NCc2ccc3c(c2)OCO3)c(=O)c2cc(F)c(N3CCN(C(=O)c4ccco4)CC3)cc21,/,-0.5%,2.9%,8.28µM*,250.2%,?
CC(NCC(=O)Nc1ccccc1C(=O)NC1CC1)c1ccc(Cl)cc1 (stereo unspecified),/,0.2%,/,/,/,/
Cc1cc2c(SCC(=O)NC3CCCCC3)ncnc2s1,11.1%,-1.3%,3.5%,1.8%,-14.4%,3.7%
Cc1ccc2oc(=O)n(CCNC(=O)Nc3ccc(Cl)cc3)c2c1,/,/,20.7%,/,/,/
COc1ccc(-c2nc3c(c(=O)c4ccccc4n3C)c(=O)n2Cc2ccccc2)cc1,2.94µM*,-9.7%,?,-19.5%,-22.3%,?
Cn1c(=O)[nH]c(=O)c2c1nc(CN1CCN(c3ccccc3)CC1)n2Cc1c(F)cccc1Cl,/,/,-5.2%,/,/,/
COc1ccc(-c2sc(Nc3ccccc3)n[n+]2-c2ccccc2)cc1Br,?,-10.3%,?,?,-34.3%,5.6%
CCOCCCn1c(=NC(=O)c2ccco2)c(C(=O)OCC)cc2c(=O)n3cccc(C)c3nc21,?,5.7%,2.4%,0.0%,12.3%,11.2µM*
CCOc1ccc(NC(=O)c2nnn(CC(=O)Nc3ccccc3OCC)c2N)cc1,186.9%,-3.1%,-2.8%,10.0%,-11.8%,11.2µM*
CCOc1ccc(CCNC(=O)c2cc3c(=O)oc4ccc(C)cc4c3s2)cc1OCC,/,/,-9.2%,/,/,/
SMILES,Pf growth 96h,AMA1 RON2 block,AmpC inh detg,Pf growth 48h,AmpC no deterg,HCV inh
CCN1CCN(C(=O)Cn2ncc3c4ccccc4n(Cc4ccccc4F)c3c2=O)CC1,/,/,15.6%,/,/,/
O=C(NCCc1ccccc1Cl)c1sc2ncccc2c1-n1cccc1,/,/,21.1%,/,/,/
CC(C)C(CCNC1CCN(C)CC1)c1ccc(Cl)cc1 (stereo unspecified),?,-14.0%,-0.9%,-4.0%[0.00184 µM],17.9%,1.41µM*
CSc1ccccc1-c1nnc(-c2ccc(Cl)cc2Cl)o1,140.7%,7.6%,0.5%,53.9%,-13.5%,?
Cc1ccccc1OC(=O)CSc1nnc(-c2ccc(F)cc2)o1,/,/,12.8%,/,/,/
CC1Cn2c(C(=O)NCc3cccc(Br)c3)cc3cccc(c32)S1 (stereo unspecified),/,/,23.0%,/,/,/
Clc1ccc(CN2CCC(Cc3ccccc3)CC2)cc1,8.28µM*,-28.0%,-4.5%,-8.2%,-9.8%,-3.9%
CC(C)c1ccccc1Oc1c(C(F)(F)F)oc2c(CN3CCN(C)CC3)c(O)ccc2c1=O,/,/,1.6%,/,/,/
Cc1cc(F)ccc1-n1nnc(C(N)=O)c1C,/,/,-0.7%,/,/,/
CC(=O)c1c(C)[nH]c(C(=O)Nc2cccc(C#N)c2)c1C,?,0.2%,-7.1%,?,-29.5%,-19.5%
O=C(Nc1ccc(Cl)c(S(=O)(=O)N2CCCCC2)c1)c1ccncc1,7.38µM*,-0.1%,-12.0%,?,0.8%,8.91µM*
CN(C(=O)COc1ccc(Cl)cc1Cl)c1nnc(C23CC4CC(CC(C4)C2)C3)s1,13.1µM*,-1.8%,-9.7%,?,0.8%,12.7%
COc1ccc(Cl)cc1NC(=O)CSc1ccc2nnc(CCNS(=O)(=O)c3ccccc3)n2n1,/,/,3.6%,/,/,/
S=C(NCc1ccccc1)NCc1cccc(CNC(=S)NCc2ccccc2)c1,0.1%,40.5%,-12.0%,-11.5%,-40.7%,?
CC(C)COP(=O)(c1ccc(N(C)C)cc1)C(O)c1ccccc1 (stereo unspecified),-17.1%,-0.2%,6.8%,-5.2%,27.2%,9.9%
Oc1ccc(Nc2nc(-c3ccc(Cl)cc3)nc3ccccc23)cc1,/,/,0.5%,/,/,/
O=C(Nc1ccccc1)c1ccccc1NS(=O)(=O)c1ccc(Cl)s1,1.9%,13.5%,-3.4%,?,-16.2%,?
CCCCNC(=O)CC1N=C2c3ccccc3N=C(SCC(=O)Nc3ccccc3OC)N2C1=O (stereo unspecified),63.9%,14.9%,?,10.4µM*,-16.5%,1.9%
Cc1cc(OCC(=O)N(Cc2ccc(N(C)C)cc2)CC2CCCO2)ccc1Cl (stereo unspecified),/,/,16.1%,/,/,/
COCCn1c(C2CCCCC2)nc2sc3ccccc3c(=O)c2c1=O,0.0%,-5.9%,-1.5%,1.47µM*,-13.7%,-19.9%
CN(C)c1ccc(S(=O)(=O)N2CCCCC2)cc1NC(=O)CCNC(=O)c1ccco1,?,-10.2%,-1.9%,11.7µM*,-19.5%,15.7%

# High-throughput results (PubChem BioAssay)
